Bioassay records deposited in PubChem BioAssay by National Center for Advancing Translational Sciences (NCATS).
KB-V1 MDR tox: kills drug-selected multidrug resistant KB-V1 cells; KB-V1 MDR cells viability, CellTiter-Glo, 72 h; Potency, µM (top dose mostly 46.1 µM), hits mostly cytotoxic; 3.4% of 400,000 active; AID 1347076; also: nearly all actives have a fitted effect of over 60% in size
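Luminescent ATP read-out (CellTiter-Glo, 10 min) measures survival of drug-selected KB-V1 MDR cells after 72 h, 37 degrees C compound exposure. Medium: phenol-red-free DMEM, 10% FBS. Values from fitted concentration-response curves.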
ELG1 repair inh: inhibitors of ELG1-dependent DNA repair in HEK293T cells | HEK293T ELG1-luciferase reporter, luminescence, 16 h; DNA damage induced by 5-fluorouridine | Potency, µM (titrated, usually from 46.1 µM), usual class: inhibitors | 2.3% of 330,000 active | AID 504467; also: nearly all actives have a fitted effect of over 55% in size
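Cells (2,000 per well) received 5-fluorouridine plus test compound or DMSO and were incubated 16 hr at 37 °C, 5% CO2. Luciferase activity was read by luminescence 30 min after ONE-Glo addition; signal suppression marked inhibition of damage-induced ELG1 function.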
MCF10A rerep: inducers of DNA re-replication in MCF 10A breast cells. MCF 10A DNA re-replication, Hoechst nuclear intensity, 48 h. Potency, µM (titrated, usually from 46.1 µM), actives largely listed as activators. 2.9% of 350,000 active; also: nearly all actives have a fitted effect of over 50% in size
SW480 rereplic: DNA re-replication induction in SW480 cells | SW480 DNA re-replication, Hoechst DNA content imaging, 48 h | Potency, µM (doses to about 46.1 µM), most hits filed as activators | 1.8% of 340,000 active; also: nearly all actives have a fitted effect of over 55% in size
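Quantitative HTS format with DMSO vehicle controls; 48 hr drug incubation at 37 C, then 40 min Hoechst staining and scanning imager measurement at 405 nm excitation.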
KB-3-1 tox: kills parental KB-3-1 adenocarcinoma cells. KB-3-1 viability, CellTiter-Glo ATP luminescence, 72 h. Potency, µM (series often up to 46.1 µM), hits mostly cytotoxic. 1.4% of 400,000 active; also: nearly all actives have a fitted effect of over 60% in size
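72 h, 37 °C compound treatment of KB-3-1 parental cells; CellTiter-Glo added, 10 min, luminescence read. Data corrected against DMSO-only plates and normalized before curve fitting.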
Large screens that a line does not name were inactive. Shown are actives, neighbours in structure and some others; about 8.1% of the full set was active somewhere. Calls follow the shape of the dose curve; as a rule, active = well fitted curve in the direction sought with a large enough effect; inconclusive = small, poorly fitted or top-dose-only effect, or another doubt; inactive = no such curve, though single readings can be large; an effect the other way counts as inactive or inconclusive.

O=[N+]([O-])CC(c1ccccc1)c1c[nH]c2ccccc12 (stereo unspecified)	KB-V1 MDR tox inconclusive, MCF10A rerep 14.6µM, KB-3-1 tox 16.4µM (no result: ELG1 repair inh)
O=C(Nc1ccccc1Cl)C1CCCN(S(=O)(=O)c2cccc3cccnc23)C1 (stereo unspecified)	MCF10A rerep inconclusive
COc1cc(OC)cc(C(=O)Nc2ccccc2C(=O)NC2CC2)c1	KB-V1 MDR tox 6.5µM, ELG1 repair inh inconclusive, MCF10A rerep inconclusive, SW480 rereplic inconclusive, KB-3-1 tox inconclusive
Cc1cc(C(=O)Nc2nc3ccc(Cl)cc3s2)nn1C	KB-V1 MDR tox inconclusive, ELG1 repair inh inconclusive, SW480 rereplic 6.5µM
O=C(Cc1ccccc1)Nc1ccc2[nH]ncc2c1	ELG1 repair inh inconclusive
O=C(Nc1nc2cc(Cl)ccc2s1)C1CCCN(S(=O)(=O)c2cccc3cccnc23)C1 (stereo unspecified)	KB-V1 MDR tox inconclusive, ELG1 repair inh 16µM, MCF10A rerep inconclusive, KB-3-1 tox inconclusive
COC(=O)c1[nH]c2cc(C)ccc2c1NC(=O)CN1CCOCC1	none
Cc1ccccc1CN1N=C(/C=C/c2ccccc2)CCC1=O	KB-V1 MDR tox inconclusive, ELG1 repair inh inconclusive
Cc1cc(C(=O)c2ccc(Cl)cc2)c(NC(=O)CCl)s1	KB-V1 MDR tox inconclusive, MCF10A rerep 21µM, SW480 rereplic inconclusive, KB-3-1 tox inconclusive
CCc1ccc(S(=O)(=O)c2nnn3c2nc(N2CCCC(C)C2)c2cc(Cl)ccc23)cc1 (stereo unspecified)	none (no result: ELG1 repair inh, MCF10A rerep, SW480 rereplic)
CO/N=C/NC(=O)Cc1cn(-c2ncc(C(F)(F)F)cc2Cl)c2ccccc12	KB-V1 MDR tox 13µM, KB-3-1 tox inconclusive
CCN(CC)c1ccc(C(=O)NC(=S)Nc2cc(S(=O)(=O)N3CCOCC3)ccc2-n2cncn2)cc1	KB-V1 MDR tox inconclusive
COc1ccc(C(=O)Nc2ccc(S(=O)(=O)N3CCOCC3)cc2)cc1[N+](=O)[O-]	KB-V1 MDR tox inconclusive, MCF10A rerep 4.61µM
Cc1ccc(C(=O)Nc2cccc(C(=O)NCc3ccco3)c2)cc1	KB-3-1 tox 3.3µM
Cc1ccccc1-n1nc(CSc2nc3ccccc3[nH]2)c(-c2ccccc2)c1N	KB-V1 MDR tox 18µM, ELG1 repair inh inconclusive, KB-3-1 tox inconclusive
CC(/C=N/n1c(-c2ccco2)n[nH]c1=S)=C\c1ccco1	none
Cc1ccc(S(=O)(=O)N2CN(Cc3ccco3)c3nc4ccccc4nc32)cc1	none
O=C(NCc1cccnc1)c1nnc(Cc2ccc(F)cc2)o1	none
CC(C)(C)c1csc(NC(=O)Cn2c(=O)oc3ccccc32)n1	ELG1 repair inh inconclusive
COc1cccc(/C=N/NC(=O)c2ccc(CN3c4cccc5cccc(c45)S3(=O)=O)cc2)c1	KB-V1 MDR tox inconclusive, ELG1 repair inh inconclusive
